Laboratory results taken from PubChem BioAssay AID1578 (Sanford-Burnham Center for Chemical Genomics, 2009).
Out of some 290,000 compounds screened, about 3,000 (1%) were called active. No stated cut-off is given here; in the data, active means inhibition mostly above about 36% (no sharp cut-off); inactive means mostly below about 34%. Many of the other results were omitted from the sample, so actives are more common in it than they were.

Assay: inhibition of NOD1-driven NF-kB reporter – cell-based, luminescence, uHTS, primary screen (AID 1578);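 further: HEK-293T reporter cells stimulated with the NOD1 agonist gamma-tri-DAP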
Conditions: NOD1-driven NF-kB luciferase reporter cells, at 4 µM, stronger effect = higher value

SMILES | inhibition
Cc1ccc(C(=O)CSc2ncnc3sc4c(c23)CCC(C)C4)cc1 (stereo not drawn) | -2.7% (inactive)
CC(=O)Nc1ccc(C2=NNC(=Nc3cccc(S(=O)(=O)N(C)C)c3)SC2)cc1 | -32.6% (inactive)
O=C(Nc1ncn[nH]1)c1ccccc1O | 1.8% (inactive)
c1ccc2nc(-c3ccc(N4CCOCC4)cc3)ccc2c1 | 11% (inactive)
CC(CCc1ccccc1)NC(=S)NC(=O)c1ccco1 (stereo not drawn) | -37% (inactive)
Oc1c(Br)cc(Br)cc1C=NCc1ccc(F)cc1 | 64.2% (active)
Cc1c(-c2ccccn2)c(=O)[nH]n1-c1ccc(F)cc1 | -25.2% (inactive)
Cc1ccnc(NC(=O)c2ccc(Cl)cc2Cl)n1 | 14.3% (inactive)
CC(C(=O)OCC(=O)c1cccc([N+](=O)[O-])c1)N1C(=O)C2C3CCC(C3)C2C1=O (stereo not drawn) | -8.4% (inactive)
O=S(=O)(c1ccccc1)N(Cc1ccccc1)c1ccccn1 | -18.3% (inactive)
COc1ccc(C(=O)C2CCCN(Cc3cc(C)c(O)c(C)c3)C2)c(OC)c1 (stereo not drawn) | 110% (active)
O=c1[nH]c2ccc(Cl)cc2c(-c2ccccc2)c1SC(=S)N1CCCCC1 | 47% (inactive)
CC(C)Oc1ccccc1/C=N/NC(=O)c1ccccc1Cl | 0.5% (inactive)
COc1ccc(OCc2nc(N)nc(Nc3cccc(C)c3C)n2)cc1 | -7% (inactive)
Clc1ccccc1OCCCOc1cccc2cccnc12 | -0.6% (inactive)
Cc1ccc(S(=O)(=O)/N=C(\CCl)N2CCOCC2)cc1 | 72.3% (active)
Oc1c(Br)cc(/C=N/NC(=S)NCc2ccco2)cc1Br | 15% (inactive)
COc1ccc(OCc2cccc(C(=O)O)c2)cc1 | 102% (active)
S=C(Nc1ccc(Nc2ccccc2)cc1)Nc1ccccn1 | 74.1% (active)
Cc1ccc(C(=O)c2coc3cc([N+](=O)[O-])c(O)c([N+](=O)[O-])c23)cc1 | 21.2% (inactive)
Oc1c(C(Nc2ccccn2)c2cccnc2)cc(Cl)c2cccnc12 (stereo not drawn) | 15.5% (inactive)
O=C(O)CN1CCCCCC1=O | -31.2% (inactive)
COc1ccc(-c2csc(N3CCN(c4cc(C)nc5ccccc45)CC3)n2)cc1OC | 54.5% (active)
Cc1ccc(SCC(=O)NC2CCCCCC2)cc1 | -50.8% (inactive)

SMILES | inhibition
CNC(=O)NC(=O)Cn1cnc2sc(-c3ccccc3)cc2c1=O | 0.3% (inactive)
COc1ccc(C(C)NC(=S)NCc2ccc(F)cc2)cc1 (stereo not drawn) | 55.1% (active)
N#C/C(=C\c1cccc([N+](=O)[O-])c1)c1nnc2n1CCCCC2 | 9% (inactive)
Cc1ccccc1N1CCN(C2CCCN(C(=O)c3noc4c3CCCC4)C2)CC1 (stereo not drawn) | 6.2% (inactive)
CCN=C1NN=C(c2cc(C)n(Cc3ccco3)c2C)CS1 | 81.7% (active)
Cc1nnc2sc(SCC(=O)Nc3nccs3)nn2c1=O | -2.3% (inactive)
Cc1cccc(NC(=S)/N=C(\N)Nc2nc(C)c3cc(C)ccc3n2)c1 | 23.1% (inactive)
CCN1CCN(C(=O)c2cc(COc3ccc4ncccc4c3)on2)CC1 | 26.3% (inactive)
O=c1c2sc(-c3ccccc3)cc2nc2n1CCC2 | -26.3% (inactive)
CCN1C(=O)CS/C1=N\S(=O)(=O)c1ccccc1 | 4.8% (inactive)
O=[N+]([O-])c1cccc(/C=C/c2nc[nH]c2[N+](=O)[O-])c1 | -10.5% (inactive)
O=S(=O)(c1ccccc1)N1CCC2(CC1)CO2 | 75.5% (active)
O=C1c2ccccc2C(=O)c2c1ccc1c(=O)n(-c3ccccc3)[nH]c21 | 8.9% (inactive)
Cc1ccc(Nc2c(-c3ccc(C)o3)nc3cnccn23)cc1 | -9.7% (inactive)
Cc1cccc(Nc2ncnc3ccc(Br)cc23)c1 | 42.4% (inactive)
CC1Cc2ccccc2N1c1ncnc2nc[nH]c12 (stereo not drawn) | 71.8% (active)
Cc1nc(SCC(N)=O)c(C#N)c(C)c1C | 5.5% (inactive)
O=C(Nc1cccc([N+](=O)[O-])c1)c1cc2ccccc2cc1O | 17.3% (inactive)
Nc1ccc(NC2C[C@@H](C(=O)O)NC2=O)cc1 (stereo partly drawn) | -25.3% (inactive)
O=[N+]([O-])c1cc([N+](=O)[O-])c(Oc2c(Cl)cccc2Cl)cc1NN1CCCCC1 | -4.9% (inactive)
O=C(COc1ccccc1)OC(C(=O)c1ccccc1)c1ccccc1 (stereo not drawn) | -26.7% (inactive)
COc1ccc(CN(C)S(=O)(=O)c2nnc(NC(=O)c3cccc(F)c3)s2)cc1OC | 4.4% (inactive)
Cc1cccc(C)c1OCc1cc(C(=O)N2CCC(c3ccncc3)CC2)no1 | 6.6% (inactive)
Cc1cccc(/C=C2\CCC(=C3SCCCS3)C2=O)c1 | 21.6% (inactive)
